# High-throughput results (PubChem)
# Phagocytosis inh – inhibitors of macrophage phagocytosis, primary screen, imaging, J774A.1 cells, IgG beads; inhibition, % at 5 µM; 110,000 compounds, 0.07% hits; J774A.1 macrophage IgG-bead phagocytosis;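 active means inhibition above the mean of the plate negative controls plus 5 SD, cut at about 13% in these data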;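 further: phagocytic index as fraction of beads internalized from green versus red external bead signal; plate controls were DMSO negative control for no effect and cytochalasin-D positive control for full effect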
# MRP1 act – H69AR viability gain despite doxorubicin, primary screen, MRP-1 activator project, H69AR cells, CellTiter-Glo; viability increase, % at 10 µM; 140,000 compounds, 0.61% hits; viability rescue;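 active means viability gain under doxorubicin at or above a set limit, the compound median plus 3 SD, cut at about 4.7% in these data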;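 further: MRP-1 overexpressing cells given doxorubicin 25 µM after compound pretreatment; 18-22 h compound pretreatment then 72 h with doxorubicin before readout; 0% = doxorubicin-only wells and 100% = vehicle-treated cells without doxorubicin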
# MRP resist rev – reversal of MRP1-mediated doxorubicin resistance, primary screen, H69AR cells, doxorubicin co-treatment; H69AR cells + 2 uM doxorubicin, CellTiter-Glo, 72 h; differential viability (reversal), % at 10 µM; 85,000 compounds, 0.04% hits;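 active means viability drop by adding the cancer drug above about 55%, with treated viability meeting a 40% cutoff, limit read from the data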;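 further: viability without doxorubicin minus viability with 2 µM doxorubicin for each compound; larger differential means the compound sensitizes cells more to doxorubicin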
# An asterisk follows results filed as active; . = not tested or not shown; + = active, no number; [ ] = another dose, or the depositor's remark. Sampled rows, rich in hits. Any-hit rate of the full collection: about 0.69%.
SMILES,Phagocytosis inh,MRP1 act,MRP resist rev
CCOC(=O)CCCCC(=O)c1[nH]c(=O)[nH]c1CSCCO,0,-1,7
CC(/C=N\NC(=O)CN1CCN(S(=O)(=O)c2ccc(C)cc2)CC1)=C\c1ccccc1,-14,5.8*,.
Cc1nnc(NC(=O)c2c(F)cccc2F)s1,0,9.3*,-1
CC(=O)NC(CCCN1C(=O)c2ccccc2C1=O)c1nnn(C)n1 (configuration not stated),-5,0,.
CCOC(=O)c1c(Nc2ccccc2)sc(/C=C2\C=Nc3ccccc32)c1O,-2,-1,-17
COc1ccc(C2=Nc3ccc(Br)cc3C(c3ccccc3)N2CC(=O)NN)cc1 (configuration not stated),-8,4.8*,.
C=CCn1c(COc2ccc(Cl)cc2)nnc1SCC(=O)N/N=C/c1cccc(O)c1,.,3,.
CCOC(=O)c1c(CSC(=N)N)n(-c2ccc(C)cc2)c2cc(Br)c(OC(C)=O)cc12,.,9.5*,.
O=C1c2cccc3cccc(c23)C(=O)N1c1ccncc1,.,5.7*,-11
CN(CC(=O)NCCc1ccc(Cl)cc1)S(=O)(=O)c1ccc2c(c1)c(=O)n(C)c(=O)n2C,-1,6.1*,4
O=C(COc1ccc(-n2cnnn2)cc1)NC1CCCCC1,-1,-2,15
C=CCNC(=S)NNC(=O)COc1cccc(Cl)c1,.,-3,.
N#Cc1c(-c2ccco2)nc(SCC(=O)Nc2ccc(S(N)(=O)=O)cc2)[nH]c1=O,0,3,.
Cc1ccc(NC(=O)c2noc3c2CCc2ccccc2-3)cc1,-1,-1,-16
COc1ccc(-c2cnnc(N/N=C/c3ccc(OC)c(OC)c3)n2)cc1,-7,-5,.
O=C1c2ccsc2SCCN1Cc1ccc(Cl)cc1Cl,0,-4,22
O=c1c2c(nc3cc(-c4ccc(Cl)cc4)[nH]n13)CCS2,.,-1,.
CCN(CC)C(=O)c1sc(NC(=O)c2ccncc2)c(C(=O)OC)c1C,-9,-2,.
Cc1onc(-c2ccccc2Cl)c1C(=O)Nc1sc2c(c1C(N)=O)CCC(C)C2 (configuration not stated),.,4.8*,11
CSc1ncccc1C(=O)Nc1nc2c(C)cccc2s1,-1,1,.
O=C(CN(Cc1ccco1)C(=O)c1ccccc1)Nc1ccc(Cl)c(Cl)c1,.,-4,.
COc1ccc(CNC(=O)c2sc3nc4c(c(C(F)(F)F)c3c2N)CCC4)cc1,-2,2,.
Cc1cc(=O)oc2c1ccc1oc(/C(=N/O)c3ccccc3)c(C)c12,-1,10*,-10
CCC(C)NC(=O)CSc1nnc(-c2cc(-c3cccs3)nc3ccccc23)o1 (configuration not stated),-2,-1,-10
N#C/C(C(=O)N1CCOCC1)=C1/SC(Cc2ccccc2)C(=O)N1c1ccccc1 (configuration not stated),-1,3,5
SMILES,Phagocytosis inh,MRP1 act,MRP resist rev
CCn1c(COc2ccc(C)cc2)nnc1SCc1nc2ccccc2[nH]1,0,7.6*,-8
Fc1ccc(-n2nnnc2-c2cnc(-c3cccs3)nc2C(F)(F)F)cc1,-1,5.1*,.
Cc1cccc(COCC(Cc2ccccc2)N2CCN(C(=O)c3cc(Cl)cc(Cl)c3)CCC2=O)c1 (configuration not stated),.,-4,.
COc1cc(OC)c2c(OC)cccc2n1,-1,-1,.
CCC1(C)Cc2c(sc3nnn(CC(=O)Nc4cccc5ccccc45)c(=O)c23)CO1 (configuration not stated),1,-4,.
Cc1cc(C(=O)NCC(=O)OCC(=O)N(C(C)C)C(C)C)ccc1[N+](=O)[O-],-8,0,.
CC1(C)O[C@@H]2C[C@H]3[C@@H]4CCC5=CC(=O)C=C[C@]5(C)[C@@]4(F)[C@@H](O)C[C@]3(C)[C@]2(C(=O)CO)O1,.,7.2*,-14
COC1(OC)C(=N/O)/C(=N\O)CCC1O (configuration not stated),-1,11*,13
CC(=O)Nc1nnc(Cc2ccccc2)s1,-1,1,3
COc1ccc(C(=O)NCC(=O)NCC2COc3ccccc3O2)cc1 (configuration not stated),2,-2,.
COC(=O)Nc1ccc(S(=O)(=O)N2CCCC(C(=O)NC3CCS(=O)(=O)C3)C2)cc1 (configuration not stated),-1,-1,.
Cc1nnc(NC(=O)c2cccc(F)c2)s1,.,0,.
CC1(C)CC(=O)C2=C(C1)OC(N)=C(C#N)C2c1cc2c(cc1[N+](=O)[O-])OCO2 (configuration not stated),-5,-2,.
CS(=O)(=O)N1CCC(C(=O)Nc2ccc3c(c2)OCO3)CC1,0,-1,7
CCSc1nnc(NS(=O)(=O)c2ccc(C)cc2)s1,-1,-1,.
O=C(CC1C(=O)N(c2ccc(Cl)cc2)C(=S)N1CCc1ccncc1)Nc1ccc(F)cc1 (configuration not stated),.,-3,.
C[C@]12C=CC(=O)C=C1CC[C@H]1[C@@H]3C[C@@H](O)[C@](O)(C(=O)CO)[C@@]3(C)C[C@H](O)[C@@]12F,.,5.2*,.
O=C(Nc1nc(COc2ccccc2)cs1)c1ccccc1F,-2,5.3*,.
Cc1ccc(-c2cc3nc(-c4ccccc4)cc(N4CCOCC4)n3n2)cc1,.,-2,18
CC(NS(=O)(=O)c1ccc(Br)cc1)C(c1cccs1)N1CCOCC1 (configuration not stated),.,-2,.
c1ccc2c(-c3nc(C4CCCCC4)no3)cc(-c3ccncc3)nc2c1,-5,7.6*,2
COc1ccc(NC(=O)c2cc(S(=O)(=O)N(Cc3ccccc3)c3ccccc3)ccc2Cl)cn1,7,-5,.
CC(C)NC(=S)N/N=C/c1cc(Br)ccc1O,-11,5.0*,.
Cc1ccc(C(=O)NC(NC(=S)Nc2ccc(S(N)(=O)=O)cc2)C(Cl)(Cl)Cl)cc1 (configuration not stated),-8,-2,.
CCOc1ccc(/C=N/n2c(SC)nnc2-c2ccccc2)cc1OCC,.,-1,.
SMILES,Phagocytosis inh,MRP1 act,MRP resist rev
Brc1ccc(-c2cnc(-c3cccs3)o2)cc1,-3,-2,-1
COc1cc(NC(=S)Nc2ccccn2)cc(OC)c1,0,-3,.
CC(C)(C)C(=O)NC(=S)NNC(=O)c1sc2ccccc2c1Cl,.,-5,.
CC(C)c1ccc(CNc2cc(N3CCCC3)ccc2[N+](=O)[O-])cc1,.,5.4*,.
CCOC(=O)NC(NC(=S)Nc1ccc(OCC)cc1)C(Cl)(Cl)Cl (configuration not stated),29*[artifact],-1,.
CC(=O)N(O)CCCCCNC(=O)CCC(=O)N(O)CCCCCNC(=O)CCC(=O)N(O)CCCCCN,.,-1,.
O=C(CSc1nnc(NCc2ccccc2)s1)N1CCOCC1,4,-1,.
Cc1ccc(NC(=O)COC(=O)/C=C/c2c(C)nn(-c3ccc(F)cc3)c2Cl)cc1F,-11,-2,.
O=C1CC(c2nc3ccccc3[nH]2)CN1c1cccc(C(F)(F)F)c1 (configuration not stated),.,7.7*,6
Cc1nc(OCc2ccccc2)c2sc3nc4c(cc3c2n1)COC(C)(C)C4,2,6.1*,18
CCCCS(=O)c1c(O)c2ccccc2[nH]c1=O (configuration not stated),-5,2,.
COc1ccccc1C1CC(c2ccc(Cl)cc2)Nc2ncnn21 (configuration not stated),0,4.8*,-12
Cc1cc(C)n(-c2nc3ccccc3nc2Nc2ccc3c(c2)OCO3)n1,.,4,10
Cc1nnc(SCC(=O)Nc2ccc(N3CCOCC3)cc2)n1-c1ccccc1,0,-3,1
